Here are results for eight compounds from PubChem BioAssay (EPA / NIEHS).

The target of assay [1] is rat CYP2C12, Cyp2c12 (gene 25011) (UniProt P11510). The experiment in a line: NVS_ADME_rCYP2C12: NovaScreen (NVS) CYP450-related Enzyme Activity (ADME) Assay for rat CYP2C12 (AID 2283119). The procedure, abridged:
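Cell-free recombinant rat CYP2C12 activity read by fluorescence 0.5 h after dosing; loss of signal versus acetonitrile control. Primary screen in duplicate at 10 uM; actives then run in concentration-response format.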

Assay [2] addresses human Epidermal Growth Factor Receptor (EGFR), EGFR (gene 1956) (UniProt P00533). The experiment in a line: NVS_ENZ_hEGFR: NovaScreen (NVS) Enzymatic Assay for human Epidermal Growth Factor Receptor (EGFR) (AID 2283151). The procedure, abridged: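 Cell-free kinase assay, fluorescence plus electrophoretic mobility shift separating substrate and product, read 1 hour after dosing; loss of signal vs DMSO. Duplicate screen at 25 uM, then concentration-response to 50 uM.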

For assay [3], the target named is human p21 Activated Kinase 4 (PAK4), PAK4 (gene 10298) (UniProt O96013). Kind of assay: NVS_ENZ_hPAK4: NovaScreen (NVS) Enzymatic Assay for human p21 Activated Kinase 4 (PAK4) (AID 2283189). The procedure, abridged: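 Cell-free recombinant human PAK4 activity assay; fluorescent substrate and product separated by electrophoretic mobility shift, read 1 h after dosing. Initially tested in duplicate at 25 uM, relative to DMSO baseline.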

For assay [4], the target named is human Protein Tyrosine Phosphatase Receptor Type C (PTPRC), PTPRC (gene 5788) (UniProt P08575). Kind of assay: NVS_ENZ_hPTPRC: NovaScreen (NVS) Enzymatic Assay for human Protein Tyrosine Phosphatase Receptor Type C (PTPRC) (AID 2283212). The procedure, abridged:
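Yeast-extracted human PTPRC used in a cell-free colorimetric enzyme activity read-out, 1 h after dosing. Primary screen in duplicate at 25 uM; actives rerun in concentration-response up to 50 uM, DMSO as baseline.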

For assay [5], the system named is rat Monoamine Oxidase, MAO-A, Peripheral (MAOAP), gene 29253. The experiment in a line: NVS_ENZ_rMAOAP: NovaScreen (NVS) Enzymatic Assay for rat Monoamine Oxidase, MAO-A, Peripheral (MAOAP) (AID 2283237). The procedure, abridged:
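Rat liver mitochondrial membranes served as the MAO-A source, with enzyme activity measured by radiometric scintillation counting 1.17 hours after dosing. Loss of signal was fitted against DMSO; primary screen used 25 uM in duplicate, follow-up used concentration series.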

For assay [6], the target named is rat Oxytocin Receptor (OXT), Oxtr (gene 25342) (UniProt P70536). The experiment in a line: NVS_GPCR_rOXT: NovaScreen (NVS) G Protein-Coupled Receptor Assay for rat Oxytocin Receptor (OXT) (AID 2283330). The procedure, abridged: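 Radioligand displacement on rat uterine membranes, 1 h incubation, filter-based scintillation counting. Chemicals were screened in duplicate at 25 uM, and those passing threshold were retested in concentration-response up to 50 uM. Loss of binding was fitted versus DMSO.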

Assay [7] addresses Norway rat Vesicular Monoamine Transporter (VMAT2), neurotransmitter transporter, Slc18a2 (gene 25549) (UniProt Q01827). Kind of assay: NVS_TR_rVMAT2: NovaScreen (NVS) Transporter Assay for Norway rat Vesicular Monoamine Transporter (VMAT2), neurotransmitter transporter (AID 2283376).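 Also: actives lower the bound radioligand signal below the DMSO level.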 The procedure, abridged:
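Tissue: rat forebrain extract. Format: competitive radioligand binding, cell-free. Timepoint: 1 h. Readout: filter radiodetection/scintillation. Screen: 25 uM in duplicate, then concentration series for actives. Baseline: DMSO.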

Assay [8] can be described thus: ATG_M_32_XSP2: Attagene TRANS-FACTORIAL Multi-Species (XSP2) HepG2 Assay for M19 Transcription Factor (Internal Marker) (AID 2283826). The procedure, abridged: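 Transfected HepG2 (multiplexed GAL4-UAS reporters), 24 h chemical exposure, 3 nM 6-alpha-fluorotestosterone + 1.5 nM norgestrel added. RNA → oligo(dT) RT → PCR → 6-FAM primer extension → HpaI cut → CE. Fitted upward vs DMSO.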

Assay [9] addresses human Acetylcholinesterase (AChE), ACHE (gene 43) (UniProt P22303). The experiment in a line: NVS_ENZ_hAChE: NovaScreen (NVS) Enzymatic Assay for human Acetylcholinesterase (AChE) (AID 2283129). The procedure, abridged: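 Cell-free colorimetric enzyme-activity assay; compounds read 0.33 hour after dosing, loss of signal vs DMSO baseline. Primary screen in duplicate at 25 uM single concentration, with active compounds retested in concentration series.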

Assay [10] addresses human Caspase 2 (CASP2), CASP2 (gene 835) (UniProt P42575). Kind of assay: NVS_ENZ_hCASP2: NovaScreen (NVS) Enzymatic Assay for human Caspase 2 (CASP2) (AID 2283135). The procedure, abridged:
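E. coli-expressed enzyme in a cell-free protease assay, fluorescence read 1 h after dosing. Compounds at 25 uM in duplicate, with concentration-response up to 50 uM for hits; loss of signal against DMSO baseline.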

Assay [11] has as its target Protein deacetylase HDAC6 (Homo sapiens) (UniProt Q9UBN7). Kind of assay: NVS_ENZ_hHDAC6: NovaScreen (NVS) Enzymatic Assay for human Histone Deacetylase 6 (HDAC6) (AID 2283164). The procedure, abridged: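 Recombinant human HDAC6 with fluorescent substrate, 1 h; product separated from substrate by electrophoretic mobility shift. Primary screen in duplicate at 25 uM; actives retested singly in concentration-response up to 50 uM, fitted relative to DMSO.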

The target in assay [12] is human AMP-activated Protein Kinase, alpha 1 (AMPKa1), PRKAA1 (gene 5562) (UniProt Q13131). Kind of assay: NVS_ENZ_hAMPKa1: NovaScreen (NVS) Enzymatic Assay for human AMP-activated Protein Kinase, alpha 1 (AMPKa1) (AID 2283130). The procedure, abridged:
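Recombinant human AMPKα1 activity was measured cell-free by fluorescent substrate conversion with electrophoretic mobility-shift separation, 1 h after dosing. Duplicate single-point screening was at 25 uM; actives (≥30% inhibition) were retested in concentration-response up to 50 uM.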

The subject of assay [13] is rat Monoamine Oxidase, MAO-A, Central (MAOAC), gene 29253. Kind of assay: NVS_ENZ_rMAOAC: NovaScreen (NVS) Enzymatic Assay for rat Monoamine Oxidase, MAO-A, Central (MAOAC) (AID 2283243).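 Also: potency refers to inhibition seen as signal drop below DMSO baseline.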 The procedure, abridged:
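Rat brain tissue extract used as enzyme source in a cell-free radiometric assay, read by scintillation counting 1.5 hours after dosing. Loss of signal relative to DMSO baseline scored; primary screen at 25 uM in duplicate, actives followed up in concentration series.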

Assay [14] concerns the target rat Gamma-Aminobutyric Acid Type A Receptor BDZ, alpha 6 site (GABARa6), Gabra6 (gene 29708) (UniProt P30191). The experiment in a line: NVS_LGIC_rGABARa6: NovaScreen (NVS) Ligand-Gated Ion Channel Assay for rat Gamma-Aminobutyric Acid Type A Receptor BDZ, alpha 6 site (GABARa6) (AID 2283339). The procedure, abridged:
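Rat cerebellar membranes; radioligand binding, filtration and scintillation counting, read 1 h after dosing. Single-concentration duplicate screen at 25 uM, then concentration-response up to 50 uM for actives; loss of signal fitted versus DMSO baseline.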

Assay [15] deals with Androgen receptor (Homo sapiens) (UniProt P10275). The experiment in a line: ATG_AR_TRANS: Attagene TRANS-FACTORIAL HepG2 Assay for human Androgen Receptor (AR) (AID 2282973). The following applies: HepG2 Attagene TRANS-FACTORIAL AR reporter transcription. The procedure, abridged:
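Steps: transfect HepG2 with multiple GAL4-UAS reporter transcription units (TRANS format, exogenous NR-Gal4 protein); dose 24 h; isolate RNA, reverse-transcribe, PCR-amplify, FAM-label, HpaI-digest; resolve by capillary electrophoresis. Positive direction vs DMSO.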

The next assay deals with rat CYP2B1, gene 24300. Kind of assay: NVS_ADME_rCYP2B1: NovaScreen (NVS) CYP450-related Enzyme Activity (ADME) Assay for rat CYP2B1 (AID 2283117). The procedure, abridged: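 Recombinant rat CYP2B1 with fluorogenic substrate, read at 0.75 h. Primary screen in duplicate at 10 uM; compounds meeting threshold (e.g., 30% inhibition) re-run in concentration-response up to 20 uM. Fitted against acetonitrile control.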

Assay [16] addresses human Fibroblast Growth Factor Receptor 1 (FGFR1), FGFR1 (gene 2260) (UniProt P11362). Kind of assay: NVS_ENZ_hFGFR1: NovaScreen (NVS) Enzymatic Assay for human Fibroblast Growth Factor Receptor 1 (FGFR1) (AID 2283159).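 As to AC50: hits lower the signal so potencies describe inhibitors of the kinase.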 The procedure, abridged: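 Cell-free recombinant kinase with fluorescent substrate, product separated by electrophoretic mobility shift; read 1 hour after dosing, loss of signal relative to DMSO. Initial screen in duplicate at 25 uM, actives followed in concentration series.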

Assay [17] addresses human Tyrosine Protein Kinase Receptor Tie-2 (Tie2), TEK (gene 7010) (UniProt Q02763). The experiment in a line: NVS_ENZ_hTie2: NovaScreen (NVS) Enzymatic Assay for human Tyrosine Protein Kinase Receptor Tie-2 (Tie2) (AID 2283225). The procedure, abridged:
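Recombinant human Tie2 kinase activity was read cell-free by fluorescence with electrophoretic mobility shift, 1 hour after dosing. The screen used 25 uM in duplicate, then concentration-response up to 50 uM. Signal loss was scored against DMSO.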

The nature of assay [18]: TOX21_TRB_BLA_Agonist_Followup_viability: Viability Assessment in the Tox21 Thyroid Hormone Receptor beta Agonism Beta-lactamase (BLA) Follow-Up Assay (AID 2283956). The procedure, abridged:
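TRb-bla HEK293T cells (GAL4-DBD/human TRb LBD) in 2% charcoal-stripped FBS medium were exposed 18 h at 37C to 11 concentrations in triplicate. CellTiter-Glo ATP luminescence was read after 30 min at room temperature, with bidirectional fitting against DMSO.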

The target in assay [19] is rat CYP1A2, Cyp1a2 (gene 24297) (UniProt P04799). The experiment in a line: NVS_ADME_rCYP1A2: NovaScreen (NVS) CYP450-related Enzyme Activity (ADME) Assay for rat CYP1A2 (AID 2283115). The procedure, abridged: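 Cell-free recombinant rat enzyme with fluorogenic substrate, read by fluorescence intensity 1 hour after dosing. Loss of signal versus acetonitrile negative control; primary screen at 10 uM in duplicate, actives followed in concentration series.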

Several values for one entry are separate records, joined by “and”; a condition that tells them apart may be missing. Identical values can stand only once. Inconclusive results are not listed. Activity calls are given as the source filed them. The calls were made as follows: active = hit-call score of the fitted dose curve at least 0.9, where 1 is the maximum; inconclusive = response in the unintended direction; inactive = score below 0.9.

Sequence of rat Oxytocin Receptor (OXT), Oxtr (gene 25342) (P70536 whole entry, looked up): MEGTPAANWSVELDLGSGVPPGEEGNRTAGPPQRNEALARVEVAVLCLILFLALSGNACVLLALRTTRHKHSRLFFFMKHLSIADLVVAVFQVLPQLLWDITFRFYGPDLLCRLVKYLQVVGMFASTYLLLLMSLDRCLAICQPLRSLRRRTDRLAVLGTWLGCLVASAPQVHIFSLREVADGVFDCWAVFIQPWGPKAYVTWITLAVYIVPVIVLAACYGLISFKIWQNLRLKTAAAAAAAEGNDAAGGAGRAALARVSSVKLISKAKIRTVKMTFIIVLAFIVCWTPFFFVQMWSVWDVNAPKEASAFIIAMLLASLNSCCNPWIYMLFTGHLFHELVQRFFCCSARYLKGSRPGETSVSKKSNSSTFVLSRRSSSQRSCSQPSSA
Sequence of rat CYP2C12, Cyp2c12 (gene 25011) (P11510 whole entry, looked up): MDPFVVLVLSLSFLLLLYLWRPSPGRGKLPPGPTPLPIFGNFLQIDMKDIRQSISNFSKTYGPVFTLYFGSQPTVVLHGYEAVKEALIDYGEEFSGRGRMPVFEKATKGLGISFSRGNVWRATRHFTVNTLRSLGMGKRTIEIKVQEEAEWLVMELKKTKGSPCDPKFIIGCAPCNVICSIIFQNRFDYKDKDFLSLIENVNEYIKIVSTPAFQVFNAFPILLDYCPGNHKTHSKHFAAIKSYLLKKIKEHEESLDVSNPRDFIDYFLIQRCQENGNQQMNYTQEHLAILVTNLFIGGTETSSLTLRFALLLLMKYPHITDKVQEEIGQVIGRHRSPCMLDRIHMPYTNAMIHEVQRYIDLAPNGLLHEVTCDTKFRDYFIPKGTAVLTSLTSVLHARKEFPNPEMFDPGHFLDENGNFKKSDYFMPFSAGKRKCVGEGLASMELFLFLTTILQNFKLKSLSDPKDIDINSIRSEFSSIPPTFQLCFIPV
Sequence of Androgen receptor (Homo sapiens) (P10275 whole entry, looked up, the tested form may be a part): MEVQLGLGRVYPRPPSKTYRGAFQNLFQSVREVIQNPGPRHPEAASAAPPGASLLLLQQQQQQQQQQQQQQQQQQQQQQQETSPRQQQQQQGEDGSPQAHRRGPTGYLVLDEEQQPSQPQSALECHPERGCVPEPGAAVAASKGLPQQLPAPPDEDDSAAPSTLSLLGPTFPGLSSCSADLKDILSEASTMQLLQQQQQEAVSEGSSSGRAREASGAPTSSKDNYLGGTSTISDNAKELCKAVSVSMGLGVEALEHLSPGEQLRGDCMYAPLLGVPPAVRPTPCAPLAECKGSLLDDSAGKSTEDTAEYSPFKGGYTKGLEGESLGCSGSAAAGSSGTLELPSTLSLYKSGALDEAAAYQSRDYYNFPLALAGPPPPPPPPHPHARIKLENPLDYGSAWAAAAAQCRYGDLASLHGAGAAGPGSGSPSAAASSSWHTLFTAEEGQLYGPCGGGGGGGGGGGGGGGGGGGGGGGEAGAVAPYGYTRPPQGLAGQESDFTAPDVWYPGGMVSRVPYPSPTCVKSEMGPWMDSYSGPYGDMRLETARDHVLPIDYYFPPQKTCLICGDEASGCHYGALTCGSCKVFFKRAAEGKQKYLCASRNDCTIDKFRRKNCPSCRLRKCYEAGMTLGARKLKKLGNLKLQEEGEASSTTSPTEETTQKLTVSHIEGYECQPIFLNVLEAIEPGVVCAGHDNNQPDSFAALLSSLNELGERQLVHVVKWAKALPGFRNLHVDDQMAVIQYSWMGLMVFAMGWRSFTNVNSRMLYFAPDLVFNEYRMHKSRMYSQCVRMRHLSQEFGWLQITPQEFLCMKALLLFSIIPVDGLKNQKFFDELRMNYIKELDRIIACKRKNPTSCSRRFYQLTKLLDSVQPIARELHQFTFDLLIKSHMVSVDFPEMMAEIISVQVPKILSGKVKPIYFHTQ
Sequence of Norway rat Vesicular Monoamine Transporter (VMAT2), neurotransmitter transporter, Slc18a2 (gene 25549) (Q01827 whole entry, looked up): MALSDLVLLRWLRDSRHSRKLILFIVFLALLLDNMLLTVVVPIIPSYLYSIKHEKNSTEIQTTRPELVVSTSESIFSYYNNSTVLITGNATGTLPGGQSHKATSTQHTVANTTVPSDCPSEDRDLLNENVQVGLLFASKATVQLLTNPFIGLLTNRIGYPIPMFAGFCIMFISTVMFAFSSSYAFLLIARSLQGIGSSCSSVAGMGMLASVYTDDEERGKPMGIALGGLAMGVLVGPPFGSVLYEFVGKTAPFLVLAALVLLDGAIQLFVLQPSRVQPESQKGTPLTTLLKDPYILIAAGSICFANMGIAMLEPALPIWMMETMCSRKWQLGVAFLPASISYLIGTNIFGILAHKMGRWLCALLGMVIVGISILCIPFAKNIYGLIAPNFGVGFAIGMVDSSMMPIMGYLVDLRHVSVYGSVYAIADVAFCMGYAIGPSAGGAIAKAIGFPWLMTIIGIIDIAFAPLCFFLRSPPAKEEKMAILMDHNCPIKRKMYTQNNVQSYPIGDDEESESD
Sequence of human Fibroblast Growth Factor Receptor 1 (FGFR1), FGFR1 (gene 2260) (P11362 whole entry, looked up): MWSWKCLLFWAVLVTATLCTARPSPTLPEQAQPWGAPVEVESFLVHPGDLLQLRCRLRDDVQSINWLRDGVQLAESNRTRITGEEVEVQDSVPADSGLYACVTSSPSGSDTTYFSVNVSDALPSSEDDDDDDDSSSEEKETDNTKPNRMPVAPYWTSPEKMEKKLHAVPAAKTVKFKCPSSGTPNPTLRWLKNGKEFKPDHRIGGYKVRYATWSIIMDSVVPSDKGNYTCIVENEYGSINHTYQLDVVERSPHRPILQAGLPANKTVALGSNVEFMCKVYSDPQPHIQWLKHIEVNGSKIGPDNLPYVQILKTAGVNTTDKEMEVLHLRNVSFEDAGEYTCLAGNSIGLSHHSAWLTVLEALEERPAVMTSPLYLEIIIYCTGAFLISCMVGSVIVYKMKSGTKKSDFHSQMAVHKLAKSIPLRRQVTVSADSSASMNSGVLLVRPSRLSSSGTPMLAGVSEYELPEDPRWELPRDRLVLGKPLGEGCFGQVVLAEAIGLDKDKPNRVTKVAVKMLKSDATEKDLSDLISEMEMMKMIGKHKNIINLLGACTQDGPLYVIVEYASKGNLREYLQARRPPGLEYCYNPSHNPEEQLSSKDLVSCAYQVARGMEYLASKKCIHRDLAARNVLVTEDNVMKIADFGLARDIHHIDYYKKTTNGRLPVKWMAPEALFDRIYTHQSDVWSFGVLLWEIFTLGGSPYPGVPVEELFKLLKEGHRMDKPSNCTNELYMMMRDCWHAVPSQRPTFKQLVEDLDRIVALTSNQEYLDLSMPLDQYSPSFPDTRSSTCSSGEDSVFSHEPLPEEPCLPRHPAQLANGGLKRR
Sequence of human p21 Activated Kinase 4 (PAK4), PAK4 (gene 10298) (O96013 whole entry, looked up): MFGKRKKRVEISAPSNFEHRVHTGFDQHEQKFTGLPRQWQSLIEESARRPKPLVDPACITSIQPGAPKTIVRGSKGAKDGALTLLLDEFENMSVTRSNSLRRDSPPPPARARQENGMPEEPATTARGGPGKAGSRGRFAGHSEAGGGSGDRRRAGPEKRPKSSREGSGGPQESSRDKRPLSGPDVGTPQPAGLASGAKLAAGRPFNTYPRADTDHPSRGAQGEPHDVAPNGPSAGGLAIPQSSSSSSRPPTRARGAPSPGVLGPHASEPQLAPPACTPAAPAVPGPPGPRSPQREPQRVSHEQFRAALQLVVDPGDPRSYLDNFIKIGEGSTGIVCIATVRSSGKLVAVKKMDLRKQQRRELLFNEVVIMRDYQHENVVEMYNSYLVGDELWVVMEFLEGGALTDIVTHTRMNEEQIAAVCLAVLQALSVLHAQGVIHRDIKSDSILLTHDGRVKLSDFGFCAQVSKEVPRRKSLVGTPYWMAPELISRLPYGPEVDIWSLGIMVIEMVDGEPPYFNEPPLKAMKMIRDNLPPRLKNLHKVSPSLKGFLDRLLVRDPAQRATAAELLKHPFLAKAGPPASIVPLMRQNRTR
Sequence of human Protein Tyrosine Phosphatase Receptor Type C (PTPRC), PTPRC (gene 5788) (P08575 whole entry, looked up): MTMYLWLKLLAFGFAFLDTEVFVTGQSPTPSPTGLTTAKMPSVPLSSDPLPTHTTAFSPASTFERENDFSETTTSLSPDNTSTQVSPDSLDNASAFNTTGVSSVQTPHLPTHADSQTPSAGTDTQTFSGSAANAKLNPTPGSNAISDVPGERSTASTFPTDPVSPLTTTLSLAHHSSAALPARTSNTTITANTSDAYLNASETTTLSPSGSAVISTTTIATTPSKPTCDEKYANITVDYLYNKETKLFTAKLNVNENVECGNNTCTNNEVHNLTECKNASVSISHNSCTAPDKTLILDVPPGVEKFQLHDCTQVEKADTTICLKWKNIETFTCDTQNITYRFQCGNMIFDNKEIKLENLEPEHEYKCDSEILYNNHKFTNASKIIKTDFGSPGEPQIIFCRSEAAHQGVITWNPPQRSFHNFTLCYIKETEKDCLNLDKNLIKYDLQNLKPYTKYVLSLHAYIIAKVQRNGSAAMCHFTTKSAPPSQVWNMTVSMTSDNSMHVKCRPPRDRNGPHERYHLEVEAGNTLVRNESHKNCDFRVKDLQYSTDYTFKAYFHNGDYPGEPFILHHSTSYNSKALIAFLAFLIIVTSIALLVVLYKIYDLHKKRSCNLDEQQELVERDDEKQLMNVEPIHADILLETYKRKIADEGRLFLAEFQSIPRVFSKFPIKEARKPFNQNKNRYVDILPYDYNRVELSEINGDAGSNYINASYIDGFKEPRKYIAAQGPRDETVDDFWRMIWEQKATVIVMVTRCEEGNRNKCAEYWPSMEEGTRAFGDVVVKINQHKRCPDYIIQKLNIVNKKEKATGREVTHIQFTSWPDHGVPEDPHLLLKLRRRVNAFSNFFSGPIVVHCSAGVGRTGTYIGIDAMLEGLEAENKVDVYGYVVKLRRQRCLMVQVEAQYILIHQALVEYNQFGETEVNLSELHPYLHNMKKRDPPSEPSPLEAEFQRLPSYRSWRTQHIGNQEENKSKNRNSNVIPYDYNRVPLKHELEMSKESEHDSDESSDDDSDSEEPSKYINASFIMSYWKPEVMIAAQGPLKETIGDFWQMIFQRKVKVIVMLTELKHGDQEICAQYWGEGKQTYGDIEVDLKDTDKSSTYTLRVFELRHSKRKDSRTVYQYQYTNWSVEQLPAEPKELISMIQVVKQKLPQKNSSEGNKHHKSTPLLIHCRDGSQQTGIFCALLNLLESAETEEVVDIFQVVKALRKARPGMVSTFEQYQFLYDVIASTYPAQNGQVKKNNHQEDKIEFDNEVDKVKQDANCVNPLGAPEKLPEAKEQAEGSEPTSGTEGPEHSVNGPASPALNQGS

For orientation: AC50 means the concentration giving half of the maximal activity seen. `CC(C)(c1ccc(O)cc1)c1ccc(O)cc1`: the concentration at half-maximal activity (AC50) in assay [1] was 7.75 µM (active) and 4.05 µM (active) and 10 µM (active); in [6] it was 7.41 µM (active); in [7], 12.5 µM (active) [middle of 4 runs]. Besides, the compound was classed as inactive in [2], in assay [3], in assay [4], in assay [5] and in [8].
As to `CSc1ccc(Oc2ccc(S(N)(=O)=O)cc2CN(C)C)cc1C`, the compound was classed as inactive in assay [9], in assay [10] and in assay [11].
As for `Cc1nc(-c2ccc3c(c2)CCN(CCC2CCC(NC(=O)/C=C/c4ccc(F)cc4)CC2)CC3)no1` (stereo unspecified), the compound was called inactive in assay [12], in [13] and in assay [6].
With `CCCCCCCCCC(=O)O`, the outcome in assay [14] was inactive.
For the compound `CCCCCCCCCCCCCC[P+](CCCC)(CCCC)CCCC`, in assay [15], the compound was classed as inactive. The AC50 was 6.5 µM (active) with rat CYP2B1, gene 24300; 5.1 µM (active) in [16]; 14.5 µM (active) in assay [3]; 15.3 µM (active) in assay [17].
As to `CCCN(CCC)C(=O)SCC`, the outcome in assay [15], in assay [9], in assay [6] and in assay [18] was inactive.
For the compound `CCOc1ccc2c(c1)C(C)=CC(C)(C)N2`, the result in [15], in assay [10] and in [16] was inactive. For the same compound, the AC50 in assay [4] was 8.36 µM (active); in assay [13] it was 16.6 µM (active).
Consider `COc1ccc(C(=O)/C(Br)=C\C(=O)O)cc1`, for which the call in assay [15] and in [19] was inactive.
